Laboratory results as given in PubChem BioAssay (Tox21).
Unmarked numbers belong to inactive results. The source made the active and inactive calls. Calls follow the shape of the dose curve; as a rule, active = well fitted curve in the direction sought with a large enough effect in the repeat runs; inconclusive = weak or mixed curves; inactive = flat fitted curve, though single readings scatter.

experiment: qHTS assay to test for compound auto fluorescence at 460 nm (blue) in HepG2 cell free culture (AID 720685); settings: Cell-free culture medium, blue autofluorescence 405/460 nm; series mostly up to 91.3 µM
Outline: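 Cell-free plates of MEM plus 10% FBS received 23 nL compound or DMSO vehicle; blue-channel (405/460 nm) intensity scored against triamterene as reference fluorophore.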
% is scaled to controls: 0 for no effect and ±100 for the full control effect.

| Compound | outcome | fluorescence, % of fluorescent control |
| --- | --- | --- |
| CCOC(=O)C(C)(C)C | inactive |  |
| CCCCC(CC)C(=O)OC(C)C (centres undefined) | inactive |  |
| CCCCC[Si](OCC)(OCC)OCC | inactive |  |
| CCCCC(=O)N(C)C | inactive |  |
| C[CH2][Ge]([Cl])([CH2]C)[CH2]C | inactive |  |
| Cc1nc([N+](=O)[O-])cn1-c1ccc([N+](=O)[O-])cc1 | inactive |  |
| Cc1cccc(Nc2ccncc2S(=O)(=O)NC(=O)NC(C)C)c1 |  | -0.124% [at 18.6 µM] |
| N#CCCOCCOCCC#N | inactive |  |
| CC(C)COC(=O)CCCCC(=O)OCC(C)C | inactive |  |
| CCc1nccnc1C | inactive |  |
| Cc1ncc([N+](=O)[O-])n1CC(O)CCl (centres undefined) |  | -0.0905% [at 18.6 µM] |
| CCOc1ccc(NC(=O)OC(C)C)cc1OCC | inactive |  |
| C[C@H](CCC(=O)O)[C@H]1CC[C@H]2[C@@H]3[C@H](O)C[C@@H]4C[C@H](O)CC[C@]4(C)[C@H]3C[C@H](O)[C@]12C | inactive |  |
| NCCc1ccn[nH]1 |  | -0.0614% [at 18.6 µM] |
| O=P(O)(O)OCC(O)CO (centres undefined) | inactive |  |
| CCC1Nc2cc(Cl)c(S(N)(=O)=O)cc2S(=O)(=O)N1 (centres undefined) | inactive |  |

| Compound | outcome | fluorescence, % of fluorescent control |
| --- | --- | --- |
| O=C(/C=C/c1ccccc1)NCCO | inactive |  |
| CCC(C)N (centres undefined) | inactive |  |
| CNC(=O)C(c1ccccc1)c1ccccc1 | inactive |  |
| CCCOCCOCCOCCO | inactive |  |
| O=[Si]=O | inactive |  |
| C=CCOc1c(Br)cc(C(C)(C)c2cc(Br)c(OCC=C)c(Br)c2)cc1Br | inactive |  |
| CC(=O)OCC(=O)[C@@]1(O)[C@H](OC(C)=O)C[C@H]2[C@@H]3CCC4=CC(=O)C=C[C@]4(C)[C@@]3(F)[C@@H](O)C[C@@]21C | inactive |  |
| CC(C)COC(=O)COc1ccc(Cl)cc1Cl | inactive |  |
| CC(=O)c1ccc(OCC(=O)N2CCCCC2)cc1 | inactive |  |
| CN=C(NC#N)NCCSCc1csc(N=C(N)N)n1 | inactive |  |
| C[Si]1(C)N[Si](C)(C)N[Si](C)(C)N1 | inactive |  |
| Cc1ccccc1C | inactive |  |
| O=c1cc(O)c(Cl)c[nH]1 | inactive |  |
| CCC(CO)CO | inactive |  |
| COC(/C=C(\C)CCC=C(C)C)OC | inactive |  |
| CC(C)(CO)[C@@H](O)C(=O)NCCCO | inactive |  |

experiment: qHTS assay to test for compound auto fluorescence at 535 nm (green) in HepG2 cell free culture (AID 720686); settings: Cell-free medium, green autofluorescence 485/535 nm; series mostly up to 91.3 µM

| Compound | outcome | fluorescence, % of fluorescein control |
| --- | --- | --- |
| CCOC(=O)C(C)(C)C | inactive |  |
| CCCCC(CC)C(=O)OC(C)C (centres undefined) | inactive |  |
| CCCCC[Si](OCC)(OCC)OCC | inactive |  |
| CCCCC(=O)N(C)C | inactive |  |
| C[CH2][Ge]([Cl])([CH2]C)[CH2]C | inactive |  |
| Cc1nc([N+](=O)[O-])cn1-c1ccc([N+](=O)[O-])cc1 | inactive |  |
| Cc1cccc(Nc2ccncc2S(=O)(=O)NC(=O)NC(C)C)c1 |  | 0.0067% [at 18.6 µM] |
| N#CCCOCCOCCC#N | inactive |  |
| CC(C)COC(=O)CCCCC(=O)OCC(C)C | inactive |  |
| CCc1nccnc1C | inactive |  |
| Cc1ncc([N+](=O)[O-])n1CC(O)CCl (centres undefined) |  | -0.0146% [at 18.6 µM] |
| COc1cccc2sc(N)nc12 | inactive |  |
| C[C@H](CCC(=O)O)[C@H]1CC[C@H]2[C@@H]3[C@H](O)C[C@@H]4C[C@H](O)CC[C@]4(C)[C@H]3C[C@H](O)[C@]12C | inactive |  |
| NCCc1ccn[nH]1 |  | -0.0021% [at 18.6 µM] |
| O=P(O)(O)OCC(O)CO (centres undefined) | inactive |  |
| CNC(=O)C(c1ccccc1)c1ccccc1 | inactive |  |
| CCCOCCOCCOCCO | inactive |  |
| CCCCOC(=O)[C@@H](C)Oc1ccc(Oc2ccc(C(F)(F)F)cn2)cc1 | inactive |  |
| CCC(C)(CCC(C)C)C(=O)[O-].CCC(C)(CCC(C)C)C(=O)[O-].[Zn+2] (centres undefined) | inactive |  |
| CC(=O)OCC(=O)[C@@]1(O)[C@H](OC(C)=O)C[C@H]2[C@@H]3CCC4=CC(=O)C=C[C@]4(C)[C@@]3(F)[C@@H](O)C[C@@]21C | inactive |  |
| CC(C)COC(=O)COc1ccc(Cl)cc1Cl | inactive |  |
| CC(=O)c1ccc(OCC(=O)N2CCCCC2)cc1 | inactive |  |
| CN=C(NC#N)NCCSCc1csc(N=C(N)N)n1 | inactive |  |
| C[Si]1(C)N[Si](C)(C)N[Si](C)(C)N1 | inactive |  |
| Cc1ccccc1C | inactive |  |
| O=c1cc(O)c(Cl)c[nH]1 | inactive |  |
| CCC(CO)CO | inactive |  |
| CC(C)(CO)[C@@H](O)C(=O)NCCCO | inactive |  |

experiment: qHTS assay to test for compound auto fluorescence at 460 nm (blue) in HepG2 cells (AID 720687); settings: autofluorescence 405/460 nm, 1 h; series mostly up to 91.3 µM
Outline: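 Blue-channel autofluorescence (Ex/Em 405/460 nm, triamterene-equivalent) was measured after 1 hr compound exposure at 37 C, 5% CO2. Cells were HepG2, plated overnight at 37 C in MEM plus 10% FBS.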

| Compound | outcome | fluorescence, % of fluorescent control |
| --- | --- | --- |
| CCOC(=O)C(C)(C)C | inactive |  |
| CCCCC(CC)C(=O)OC(C)C (centres undefined) | inactive |  |
| CCCCC(=O)N(C)C | inactive |  |
| C[CH2][Ge]([Cl])([CH2]C)[CH2]C | inactive |  |
| Cc1nc([N+](=O)[O-])cn1-c1ccc([N+](=O)[O-])cc1 | inactive |  |
| CC(C)COC(=O)CCCCC(=O)OCC(C)C | inactive |  |
| CCc1nccnc1C | inactive |  |
| Cc1ncc([N+](=O)[O-])n1CC(O)CCl (centres undefined) |  | -0.0428% [at 18.6 µM] |
| CCOc1ccc(NC(=O)OC(C)C)cc1OCC | inactive |  |
| C[C@H](CCC(=O)O)[C@H]1CC[C@H]2[C@@H]3[C@H](O)C[C@@H]4C[C@H](O)CC[C@]4(C)[C@H]3C[C@H](O)[C@]12C | inactive |  |
| NCCc1ccn[nH]1 |  | -0.0013% [at 18.6 µM] |
| O=P(O)(O)OCC(O)CO (centres undefined) | inactive |  |
| CCC1Nc2cc(Cl)c(S(N)(=O)=O)cc2S(=O)(=O)N1 (centres undefined) | inactive |  |
| O=C(/C=C/c1ccccc1)NCCO | inactive |  |
| CCC(C)N (centres undefined) | inactive |  |
| CNC(=O)C(c1ccccc1)c1ccccc1 | inactive |  |
| CCCOCCOCCOCCO | inactive |  |
| O=[Si]=O | inactive |  |
| C=CCOc1c(Br)cc(C(C)(C)c2cc(Br)c(OCC=C)c(Br)c2)cc1Br | inactive |  |
| CC(=O)OCC(=O)[C@@]1(O)[C@H](OC(C)=O)C[C@H]2[C@@H]3CCC4=CC(=O)C=C[C@]4(C)[C@@]3(F)[C@@H](O)C[C@@]21C | inactive |  |
| CC(C)COC(=O)COc1ccc(Cl)cc1Cl | inactive |  |
| CC(=O)c1ccc(OCC(=O)N2CCCCC2)cc1 | inactive |  |
| CN=C(NC#N)NCCSCc1csc(N=C(N)N)n1 | inactive |  |
| C[Si]1(C)N[Si](C)(C)N[Si](C)(C)N1 | inactive |  |
| Cc1ccccc1C | inactive |  |
| O=c1cc(O)c(Cl)c[nH]1 | inactive |  |
| CCC(CO)CO | inactive |  |
| COC(/C=C(\C)CCC=C(C)C)OC | inactive |  |
| CC(C)(CO)[C@@H](O)C(=O)NCCCO | inactive |  |
